Our source for the composite z-score and z-score values is PubChem BioAssay.

Each structure is given as a SMILES string.

Test [1] concerns Human papillomavirus type 1a protein E7 (residues 44-93). The test is described as follows: small molecules binding HPV E7 44-93 – biochemical, small-molecule microarray, residues 44-93, 635 nm fluorescence, primary screen (AID 1108).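 Also: E7 fragment applied at 1 µg/mL in TBST for 1 h at 4 C; score combines spot fluorescence with its signal to noise ratio.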 The note with it: fluorescence 635 nm, higher = more signal.
The nature of test [2]: hepatitis C replication reporter changes, two-sided – Huh7 cells, luciferase reporter, HCV replication inhibitor project, primary screen (AID 1109).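 Also: huh7 hepatoma cells harbouring a luciferase neomycin HCV replicon reporter; luciferase luminescence as measure of HCV replicon replication; test concentration not given here.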 The note with it: Huh7 HCV replicon luciferase reporter, 48 h; higher = more signal.
Test [3] addresses Left-right determination factor 2 (Homo sapiens) (UniProt O00292). The test is described as follows: small molecules binding LEFTY2 protein – biochemical, small-molecule microarray, 635 nm fluorescence scan, primary screen (AID 1110). The note with it: higher = more signal.
The target in test [4] is Calmodulin-1 (Homo sapiens) (UniProt P0DP23). The test is described as follows: small molecules binding calmodulin-1 with EGTA – biochemical, small-molecule microarray, Cy5-labelled CALM1, profiling panel (AID 1111).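 Also: labelled calmodulin applied in Tris saline Tween buffer holding calcium plus EGTA and DTT.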 The note with it: Cy5-CALM1 binding fluorescence, higher = more signal.
Test [5] shares this target. The test can be described thus: small molecules binding Ca-loaded calmodulin-1 – biochemical, small-molecule microarray, Cy5-labelled CALM1, plus calcium, artefact control for SMM control-protein annotation, profiling panel (AID 1112).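 Also: score merges spot fluorescence with signal to noise from triplicate slides.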 The note with it: Cy5-CALM1 binding fluorescence, higher = more signal.
Test [6] is described as follows: probe aWnt5a binding to arrayed compounds – biochemical, biotinylated probe, 635/667 nm fluorescence, primary screen (AID 1113).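 Also: score merges 667 nm fluorescence intensity with signal-to-noise per printed feature.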 The note with it: small-molecule microarray, higher = more signal.
Test [7] is described as follows: probe aShh binding to arrayed compounds – biochemical, biotinylated probe, 635/667 nm fluorescence, primary screen (AID 1114).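 Also: probe is biotin-labelled aShh protein from a stem cell growth factor screen; measures binding of labelled protein to compounds printed on the slide; score merges feature fluorescence at 667 nm with signal-to-noise.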 The note with it: small-molecule microarray, higher = more signal.
Test [8] in a line: probe aNog binding to arrayed compounds – biochemical, biotinylated probe, 635/667 nm fluorescence, primary screen (AID 1115).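 Also: probe is biotinylated aNog protein used at 0.15 µg/mL for 1 h at 4 C; z-score combines 667 nm fluorescence of each spot with its signal to noise.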 The note with it: small-molecule microarray, higher = more signal.
The target in test [9] is Torsin-1A-interacting protein 1 (Homo sapiens) (UniProt Q5JTV8). The test is described as follows: compound microarray binding of lysate hLAP1 – cell lysate, small-molecule microarray, COS7 lysate, 635/667 nm fluorescence, primary screen (AID 1116). The note with it: 635 nm fluorescence, higher = more signal.
Chain of Torsin-1A-interacting protein 1 (Homo sapiens) (Q5JTV8 whole entry, looked up): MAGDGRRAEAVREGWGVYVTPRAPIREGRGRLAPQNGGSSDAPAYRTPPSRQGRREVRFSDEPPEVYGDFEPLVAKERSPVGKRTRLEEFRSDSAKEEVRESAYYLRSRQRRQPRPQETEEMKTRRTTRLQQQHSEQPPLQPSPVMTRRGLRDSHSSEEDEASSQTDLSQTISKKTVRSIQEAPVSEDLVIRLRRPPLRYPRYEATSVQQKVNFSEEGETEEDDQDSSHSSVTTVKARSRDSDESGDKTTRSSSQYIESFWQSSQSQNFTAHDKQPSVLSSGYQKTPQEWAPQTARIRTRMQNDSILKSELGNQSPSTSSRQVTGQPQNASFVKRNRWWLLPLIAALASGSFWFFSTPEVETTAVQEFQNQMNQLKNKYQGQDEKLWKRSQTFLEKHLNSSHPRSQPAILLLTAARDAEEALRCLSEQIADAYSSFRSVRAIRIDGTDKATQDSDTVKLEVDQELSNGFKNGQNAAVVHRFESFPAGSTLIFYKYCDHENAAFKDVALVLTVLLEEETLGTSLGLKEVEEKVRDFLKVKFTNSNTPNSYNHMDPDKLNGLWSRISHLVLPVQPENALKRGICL
Test [10] addresses Alpha-bungarotoxin (Bungarus multicinctus) (UniProt P60615). The test is described as follows: compounds binding labelled alpha-BTX control protein – biochemical, small-molecule microarray, Alexa647 label, 635/667 nm fluorescence, artefact control for SMM control protein annotation, profiling panel (AID 1117). The note with it: alpha-BTX-A647 binding fluorescence, higher = more signal.

Chain of Left-right determination factor 2 (Homo sapiens) (O00292 whole entry, looked up): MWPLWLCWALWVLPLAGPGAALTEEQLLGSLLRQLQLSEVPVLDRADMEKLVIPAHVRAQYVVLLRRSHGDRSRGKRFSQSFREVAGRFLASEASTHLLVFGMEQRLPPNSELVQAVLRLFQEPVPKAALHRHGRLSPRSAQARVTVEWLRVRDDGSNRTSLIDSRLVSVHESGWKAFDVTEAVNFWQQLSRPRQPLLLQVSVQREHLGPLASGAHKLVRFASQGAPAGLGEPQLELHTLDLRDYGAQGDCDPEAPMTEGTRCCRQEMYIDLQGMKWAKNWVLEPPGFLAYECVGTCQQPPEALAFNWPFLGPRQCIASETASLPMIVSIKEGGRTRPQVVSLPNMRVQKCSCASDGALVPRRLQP
Chain of Alpha-bungarotoxin (Bungarus multicinctus) (P60615 whole entry, looked up): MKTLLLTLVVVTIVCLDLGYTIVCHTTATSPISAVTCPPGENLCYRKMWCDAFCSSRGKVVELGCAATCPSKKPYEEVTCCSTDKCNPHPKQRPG

Regarding `COCCCNC(=O)[C@@]1(Cc2ccccc2I)c2ccccc2C(=O)N(Cc2ccccc2OC)[C@H]1c1ccc(CO)cc1`, the composite z-score was 1.39 in test [1]; -0.43 in test [3]; 0.0345 in test [4]; 0.0879 in test [5]; -0.248 in test [6]; -0.0146 in [7]. Also, the composite z-score in test [8] is -0.537; in test [9], -0.013; in test [10], 0.101. The z-score in test [2] was -2.08.

With `COCCOC(=O)N1C(=O)[C@@]2(c3cc(C#CCCO)ccc31)[C@H](c1ccc(O)cc1)N1[C@H](c3ccccc3)[C@H](c3ccccc3)OC(=O)[C@H]1[C@@H]2C(=O)NC[C@H](O)c1ccccc1`, the composite z-score in [1] was 0.495; in test [3], 0.285; in [4], 0.212; in test [5], 0.0658; in test [6], -0.027; in test [7] it was 0.204. In addition, the results for the composite z-score in [8], in test [9] and in [10] were 1.05, 0.981 and 0.367, respectively. The z-score in [2] is -1.02.

With `Cc1ccc(S[C@]2(C(=O)NC(C)C)CC(=O)N(Cc3ccccc3)[C@@H]2c2ccc(CO)cc2I)cc1`, the composite z-score was -0.0832 in test [1]; -1.13 in test [3]; 0.129 in [4]; 0.454 in test [5]; -0.172 in [6]; 0.0711 in test [7]. Further, the composite z-score in [8] is 0.813; in test [9], -0.426; in test [10], -0.684. Also, the z-score in [2] was -1.78.

With `C=C(C(=O)CC[C@H](OC(=O)c1ccccc1-c1ccccc1C(=O)O)c1ccc(OCCO)cc1)C(C)C`, the composite z-score was 1.38 in test [1]; 0.0164 in test [3]; 0.275 in test [4]; -0.37 in [5]; 0.204 in test [6]; 0.0639 in [7]. For the same compound, the values for the composite z-score in test [8], in test [9] and in [10] were 1.14, 0.735 and 0.971, respectively. Besides, in test [2], the z-score is -1.26.

For `CCCCC(=C=CC[C@@H](O)c1ccc(OCCO)cc1)CCO`, the composite z-score in test [1] was -0.919; in test [3] it was -0.488; in [4], -0.45; in test [5], 0.0486; in [6], -0.101; in test [7], -0.154. For the same compound, the composite z-score is -0.314 in [8], 0.764 in [9] and 0.657 in [10]. The z-score in test [2] was -0.96.

`CN(C)C(=O)[C@]1(CCS(=O)(=O)c2ccccc2)N=C(c2ccc(OCCCO)cc2)O[C@@H]1c1ccccc1CN=[N+]=[N-]`: the composite z-score in test [1] was 0.924; in [3] it was -0.0755; in test [4] it was 1.98; in test [5], 0.68; in test [6], 0.0215; in test [7] it was -0.0891. Besides, the composite z-score in [8] turned out to be 0.463; in test [9], 1.48; in test [10] it was 1.71. In addition, in test [2], the z-score was -2.39.

As for `Cc1ccc(S[C@]2(C(=O)NCC(C)C)CC(=O)N(C(C)C)[C@@H]2c2ccc(CO)cc2I)cc1`, the composite z-score is 0.297 in test [1]; -1.62 in test [3]; -1.21 in test [4]; 0.0034 in test [5]; -0.112 in test [6]; -0.0035 in test [7]. The values for the composite z-score in test [8], in [9] and in test [10] were -0.131, 0.626 and -0.659, respectively. For the same compound, in test [2], the z-score was -0.98.

Turning to `COCCOC(=O)N1C(=O)[C@@]2(c3cc(C#CCNC(N)=O)ccc31)[C@H](c1ccc(O)cc1)N1[C@H](c3ccccc3)[C@H](c3ccccc3)OC(=O)[C@H]1[C@@H]2C(=O)N1CCc2cc(OC)c(OC)cc2C1`, the composite z-score in [1] was 1.31; in test [3] it was 0.266; in test [4] it was 0.111; in [5] it was 0.118; in test [6], 0.586; in test [7], -0.167. For the same compound, the composite z-score in test [8] is -0.25; in [9] it was 0.712; in test [10], 0.857. Further, the z-score in [2] was -0.281.

In the case of `CCN1C(=O)C2CC(=O)C3C(CN(S(=O)(=O)c4ccc(C)cc4)C3c3ccc(C)cc3)C2C1=O` (stereo not given), the composite z-score in [1] was -1.69; in [3], 0.015; in test [4], 1.85; in test [5] it was 0.495; in test [6] it was -0.0269; in [7], 0.749. Moreover, the composite z-score in [8] is 0.685; in test [9], 1.08; in test [10], -0.344. Further, the z-score in test [2] is -2.44.

Take `O=C1OCCC/C=C\[C@H]2OC34C=CCN(Cc5ccccc5)C(=O)[C@H]3N(CCO)C(=O)[C@@H]4C12` (stereo not given in full): the composite z-score in [1] is -0.574; in test [3] it was 0.518; in test [4], -0.251; in test [5], 0.774; in test [6], -0.169; in test [7], -0.0709. Moreover, the composite z-score in test [8] is -0.33; in test [9] it was -0.447; in test [10] it was -1.06. In addition, in [2], the z-score came to 0.0684.

For the compound `[N-]=[N+]=NCc1ccccc1[C@H]1OC(c2ccc(OCCCO)cc2)=N[C@@]1(Cc1ccccc1N=[N+]=[N-])C(N)=O`, the composite z-score in test [1] is 1.44; in test [3], 0.373; in test [4], 1.1; in test [5], 0.613; in test [6] it was 0.117; in test [7] it was -0.111. Besides, the results for the composite z-score in [8], in [9] and in [10] were 0.924, 0.154 and 1.03, respectively. Moreover, the z-score in test [2] was -1.

`O=C(c1ccccc1)N1Cc2ccccc2C[C@@]2(N=C(c3ccc(OCCCO)cc3)O[C@H]2c2ccccc2)C1=O`: the composite z-score in [1] is 1.38; in [3] it was 0.821; in test [4], 2.64; in [5], -0.249; in test [6], -0.0515; in test [7], 0.0483. The composite z-score in [8] was -0.432; in [9], 2.39; in test [10], 1.01. The z-score in test [2] was -2.91.

Regarding `COc1ccc(C(=O)Nc2cccc(CN3C(=O)[C@]4(O[C@H](CC(=O)N(CCO)Cc5ccccc5)[C@@H]([Si](C)(C)c5ccc(OC)cc5)[C@@H]4C)c4ccccc43)c2)cc1`, the composite z-score in test [1] was 0.753; in test [3], 0.546; in [4], -0.0878; in [5], -0.342; in test [6], 0.093; in test [7] it was -0.0192. Also, the values for the composite z-score in [8], in test [9] and in test [10] were -0.0315, 0.566 and 0.696, respectively. Further, the z-score in test [2] was -3.73.

For the compound `COC(=O)[C@@]1(Cc2ccc(F)cc2)[C@H]2c3cc(C(=O)N(C)C)n(Cc4ccc(C(F)(F)F)nc4)c3C[C@H]2CN1C(=O)c1ccccc1`, the composite z-score in test [1] was found to be 1.38; in test [3] it was 0.22; in test [4], 2.27; in test [5], 0.789; in test [6], 0.15; in [7] it was 0.25. The composite z-score is -0.235 in test [8], 0.0971 in test [9] and 0.922 in test [10]. For the same compound, the z-score in [2] is -2.42.

As for `CCOC(=O)C[C@H]1[C@H](OC(=O)c2ccc(-c3ccccc3)cc2)[C@@H](NC(=O)C2CCCCC2)c2cc(OCCCO)ccc2N1C(=O)Cc1ccc(OC)cc1`, the composite z-score is 0.612 in test [1]; 0.4 in test [3]; 1.07 in test [4]; 0.881 in test [5]; -0.0523 in test [6]; -0.571 in [7]. In addition, the composite z-score in test [8] is -0.638; in [9], 0.527; in test [10] it was 0.333. Besides, in [2], the z-score was -1.57.

Turning to `[N-]=[N+]=Nc1ccccc1C[C@@]1(C(=O)NCC(O)CO)N=C(c2ccc(OCCCO)cc2)O[C@@H]1c1ccccc1N=[N+]=[N-]` (stereo not given in full), the composite z-score in [1] was 0.796; in [3], -0.458; in test [4] it was 2.15; in test [5], 0.176; in test [6], 0.0586; in test [7], 0.348. For the same compound, the composite z-score in test [8] was -0.596; in test [9], 1.64; in test [10], 0.427. For the same compound, in [2], the z-score is -3.13.

Consider `O=C1OC[C@@H](c2ccccc2)n2cc(/C=C/c3ccccc3)cc21`, for which the composite z-score in test [1] was 0.06; in test [3], -0.623; in test [4] it was -0.638; in [5], -1.27; in [6], -0.197; in test [7], -0.0709. For the same compound, the results for the composite z-score in test [8], in test [9] and in test [10] were -0.367, -0.948 and 0.45, respectively. For the same compound, the z-score in test [2] was -0.18.
